Reference: PubChem BioAssay AID686970 (National Center for Advancing Translational Sciences (NCATS), 2013)
Out of some 360,000 compounds screened, about 6,000 (1.7%) were called active. Where a call stands in place of a potency, no number is given. Roughly 8% stayed inconclusive and do not appear here. For the sample, actives were picked, then their nearest neighbours and some compounds at random. Values without a mark were called inactive. The call rests on the fitted dose curve; in most records, active means well fitted cell-killing curve with a large enough effect; inconclusive means small, poorly fitted or top-dose-only effect, or effect the other way; inactive means flat fitted curve, though single readings scatter.

Experiment: qHTS for induction of synthetic lethality in tumor cells producing 2HG: qHTS for the HT-1080-NT fibrosarcoma cell line;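 further: NT is the 2HG producing partner of a matched IDH1 knockdown line; nearly all actives have a fitted effect of over 55% in size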
Conditions: HT-1080-NT fibrosarcoma viability, CellTiter-Glo ATP luminescence, 48 h; series mostly up to 46.1 µM
Procedure, shortened: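 HT-1080-NT; 750 cells/well; 5% FBS RPMI; 48 h compound, 37 degrees C; CellTiter-Glo luminescence; curve fitting and curve-class assignment.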
Potency means the concentration at half of the fitted maximal effect.

Row | Structure (SMILES) | Potency | activity, negative = less viability
1 | O=C(O)c1ccccc1Cc1ccc(F)c2ccccc12 | inactive | –
2 | CCc1nc2ccc(C(=O)N3CCN(S(=O)(=O)CC)CC3)cn2c1N(C=O)CCC(C)C | inactive | –
3 | O=C1c2ccccc2C(=O)N1CCC#Cc1ccc2cc(C3(O)CCCCC3)oc(=O)c2c1 | inactive | –
4 | COc1ccc(Cc2nnc(NC(=O)Cc3cccs3)s2)cc1 | inactive | –
5 | CC(=O)C1=CCC(c2ccccc2)N(S(=O)(=O)c2ccc(C)cc2)C1 (configuration not stated) | inactive | –
6 | O=C(OCc1ccccc1)N1CCC2CC1c1cc(N3CCN(S(=O)(=O)c4cc(Cl)cc(Cl)c4)CC3)ccc12 (configuration not stated) | inactive | –
7 | O=[N+]([O-])c1ccc(Oc2ccc(F)cc2Br)c2ccncc12 | 16.4 µM (active) | –
8 | Cc1cc(C)c2c(c1)cc(C)c1nnc(SCC(=O)Nc3cc(C)on3)n12 | 6.31 µM (active) | –
9 | COc1cc(NC(=O)c2cncc(-c3ccc(C#N)cc3)c2)cc(C(=O)Nc2cccc(C(F)(F)F)c2)c1 | inactive | –
10 | Cc1ccc(F)c(S(=O)(=O)NC(=O)C2(C)CCN2C(=O)CCc2cccs2)c1 (configuration not stated) | inactive | –
11 | O=S1(=O)C[C@@H](N2CCN(CCO)CC2)[C@H](COCc2ccccc2)N1 | inactive | –
12 | O=C(NCCc1cccc(F)c1)C1CC(O)CN1C(=O)Nc1ccccc1 (configuration not stated) | inactive | –
13 | Cc1ccc(Oc2ccc3c(c2)C(=O)N(c2cccc4cccnc24)C3=O)cc1 | inactive | –
14 | COc1nc(N=C(N)N)nc2c(C)cccc12 | inactive | –
15 | CC1CC(C)CN(CCCNC(=O)Cn2ncc3c([nH]c4ccccc43)c2=O)C1 (configuration not stated) | inactive | –
16 | COc1cc(OC)c2c(-c3cccc(-c4cccc(N)c4)c3)cc(=O)oc2c1 | 6.51 µM (active) | –
17 | O=C(NC1CCCCC1)C(c1cc2ccccc2o1)n1c(=O)c(-c2ccco2)nc2ccccc21 (configuration not stated) | inactive | –
18 | CCCNC(=O)C1(C)CCN(C(=O)c2ccc(F)cc2Cl)C1 (configuration not stated) | inactive | –
19 | CS(=O)(=O)Nc1cccc(C2=NN(C(=O)c3cccc(F)c3)C(c3cccs3)C2)c1 (configuration not stated) | inactive | –
20 | O=C(NCc1cccnc1)c1cc(C2CCCN(C(=O)C3CCCCC3)C2)on1 (configuration not stated) | inactive | –
21 | COc1cccc(-n2c(SCC(=O)NC3CCCCC3)nc3n[nH]c(C)c3c2=N)c1 | 14.6 µM (active) | –
22 | CC1CCC2(CC1)NC(=O)N(CC(=O)NCc1ccco1)C2=O (configuration not stated) | inactive | –
23 | Cc1ccc(NC(=S)N(CCN2CCCCC2)Cc2ccco2)cc1C | inactive | –
24 | COc1ccc(-c2c(-c3ccc(OC)cc3O)nc(C)nc2C(F)(F)F)cc1 | inactive | –
25 | CC(=O)Nc1cc(-c2ccc(N3CCN(C)CC3)cc2)cn2c(-c3cccc(C(=O)N(C)C)c3)cnc12 | inactive | –
26 | COc1ccccc1N1CCN(C(=O)c2c(-c3c(Cl)cccc3Cl)noc2C)CC1 | inactive | –

Row | Structure (SMILES) | Potency | activity, negative = less viability
27 | CCCCn1nnnc1C(c1ccccc1)N1CCN(c2ccccc2OC)CC1 (configuration not stated) | inactive | –
28 | COc1cc(CCN=Cc2ccccc2O)c([N+](=O)[O-])cc1OC | inactive | –
29 | CCOC(=O)C1CCCN(C(=O)c2cccc3ccccc23)CC1 (configuration not stated) | inactive | –
30 | O=S(=O)(NCc1cccnc1)c1ccc(Br)s1 | inactive | –
31 | CCOC(=O)c1cc(NC(=O)c2cccnc2)ccn1 | inactive | –
32 | CCCCCn1c(=O)[nH]c2cc(C(=O)NCCCN3CCCCC3C)ccc2c1=O (configuration not stated) | 23.1 µM (active) | –
33 | COc1ccc(OC)c(NC(=O)N[C@H](Cc2ccccc2)C(=O)NN)c1 | inactive | –
34 | Cc1cc(NC(=O)CCC(=O)N(CC(=O)NC2CCCC2)c2ccc(F)cc2)no1 | inactive | –
35 | COc1ccccc1NC(=O)C1=C(C)NC(=O)NC1c1ccc(C)s1 (configuration not stated) | inactive | –
36 | CC(Nc1nc(C(F)(F)F)nc2ccccc12)c1cccs1 (configuration not stated) | 20.6 µM (active) | –
37 | CCCCNC(=O)CSc1nc2n[nH]c(C)c2c(=N)n1-c1cccc(Cl)c1C | – | 1.53% [at 9.24 µM]
38 | Cc1ccc(Cc2c(-c3ccccc3)nc3ccc(Cl)cn23)cc1 | inactive | –
39 | CCc1nc2c(OCCOc3ccc(F)cc3)cccn2c1N(C)C(=O)c1ccccc1F | inactive | –
40 | COc1ccc([C@H]2C[C@@H](n3cc(COC(=O)c4ccccc4)nn3)[C@H](O)CN2C(=O)c2cccs2)cc1 | inactive | –
41 | O=C(Nc1cccc(C(F)(F)F)c1)c1ccc(N2CCNCC2)c([N+](=O)[O-])c1 | 16.4 µM (active) | –
42 | COc1ccc(S(=O)(=O)N2CCCCC2c2cc(C(=O)NCc3ccc(F)cc3)no2)cc1 (configuration not stated) | inactive | –
43 | Nc1ncnc2c1ncn2[C@@H]1O[C@H](C(=O)NCC(F)(F)F)[C@@H](O)[C@H]1O | inactive | –
44 | O=C(NCc1ccccc1)C1CNCC(C(=O)NCc2ccccc2)C1 (configuration not stated) | inactive | –
45 | COc1ccc(C(=O)N/N=C2\CCS(=O)(=O)c3ccc(F)cc32)cc1OC | 20.6 µM (active) | –
46 | CCCCOC(=O)Nc1nnc(CC(=O)NCc2ccccc2)s1 | 4.11 µM (active) | –
47 | CCCCc1ccc(S(=O)(=O)NC(=O)C2(C)CCN2C(=O)c2ccccc2)cc1 (configuration not stated) | inactive | –
48 | O=C(CCc1ccccc1Cl)Nc1ccc(S(=O)(=O)Nc2nccs2)cc1 | inactive | –
49 | COc1ccc(S(=O)(=O)N2CCCCCC2)cc1NC(=O)Cc1ccc(OC)c(OC)c1 | inactive | –
50 | N=c1c2c(-c3ccccc3)c(-c3ccccc3)oc2ncn1Cc1ccco1 | 23.1 µM (active) | –
51 | COc1cccc(-n2cc3c(c2-c2ccccc2)c(=O)n(C)c(=O)n3C)c1 | inactive | –
52 | O=C(CCl)N(Cc1cccc([N+](=O)[O-])c1)c1cccc(Cl)c1 | 6.51 µM (active) | –

Row | Structure (SMILES) | Potency | activity, negative = less viability
53 | COc1ccc(C2CC(c3cccc(OC)c3)=NN2c2ccc(S(N)(=O)=O)cc2)cc1 (configuration not stated) | 18.4 µM (active) | –
54 | COc1ccc(CC(=O)Nc2sc(Cc3ccccc3)c(C)c2C(N)=O)cc1 | inactive | –
55 | COc1ccc(NC(=O)CCCOc2ccc(C(C)=O)cc2)cc1S(=O)(=O)N1CCCCC1 | inactive | –
56 | O=C1NC[C@@H](CCCCN2CCN(CCc3ccc(O)cc3)C(=O)C2=O)N(CC2CCCCC2)C1=O | inactive | –
57 | CCCCC(=O)NC(c1ccc(OC)c(OC)c1)c1ccc2cccnc2c1O (configuration not stated) | 14.6 µM (active) | –
58 | O=C(c1cccs1)N1C[C@H](n2cc(C3CC3)nn2)[C@@H](O)C[C@@H]1c1ccccc1 | inactive | –
59 | CC1(C(=O)Nc2ccc3c(c2)OCCO3)CCN1C(=O)Cc1cc(F)ccc1F (configuration not stated) | inactive | –
60 | CC(O)(c1cccc(F)c1)c1nc(-c2ccc3c(c2)OCO3)cs1 (configuration not stated) | inactive | –
61 | COc1ccc(/C=C2\CCc3ccccc3C2=O)c(OC)c1OC | inactive | –
62 | COc1ccc(NC(=O)CN(C)C(=O)c2ccc(COc3ccccc3)o2)cc1 | inactive | –
63 | COc1ccc(NC(=O)C2Cc3c(-c4cccc(NC(C)=O)c4)ccnc3O2)cc1OC (configuration not stated) | inactive | –
64 | COc1ccc(CCNC(=O)Cc2ccc(C)cc2)cc1OC | inactive | –
65 | CCCCC[C@H](C)N1C[C@@H](COCc2ccccc2)Oc2cc(N3CCC[C@@H]3CO)ccc2S1(=O)=O | inactive | –
66 | COc1ccc(S(=O)(=O)N(C)C)cc1NC(=O)COC(=O)c1n[nH]c2ccccc12 | inactive | –
67 | CCc1nc2ccc(C(=O)Nc3cccc(OC)c3)cn2c1N(CCC(C)C)CCN(C)C | 18.4 µM (active) | –
68 | O=S(=O)(Nc1ccc(O)c2ccccc12)c1ccc(OC(F)(F)F)cc1 | 23.1 µM (active) | –
69 | Cc1ccc(C(=O)Nc2nc3ccc(Cl)cc3s2)o1 | inactive | –
70 | COc1ccc(C2CC(c3ccc([N+](=O)[O-])cc3)=NN2C(C)=O)cc1 (configuration not stated) | inactive | –
71 | Brc1ccc2nc(N3CCCC3)sc2c1 | inactive | –
72 | CCC(c1nc2ccccc2[nH]1)n1c(=O)c(-c2cccs2)nc2ccccc21 (configuration not stated) | inactive | –
73 | CCOC(=O)C1=C(c2ccc(OC)cc2)C(=O)c2ccccc2C1=O | 5.8 µM (active) | –
74 | COc1ccc(C(C)(C)C)cc1NC(=O)CN(C)C1=NS(=O)(=O)c2ccccc21 | inactive | –
75 | Cc1ccn2c(-c3csc(Nc4ccc(C(=O)O)cc4)n3)c(C)nc2c1 | inactive | –
76 | CC1CCN(C(=O)c2ccc(S(=O)(=O)Cc3cc(F)ccc3F)c([N+](=O)[O-])c2)CC1 | 11.6 µM (active) | –
77 | CCOC(=O)c1c(C)[nH]c2c1-c1ccccc1C(=O)C2=O | 2.91 µM (active) | –
78 | COc1ccc2sc(N(CCCN(C)C)C(=O)c3ccc(S(=O)(=O)N(C)C4CCCCC4)cc3)nc2c1 | inactive | –

Row | Structure (SMILES) | Potency | activity, negative = less viability
79 | O=C(CSc1ccc(Cl)cc1)NC1CC1 | inactive | –
80 | CC(C)(C)Nc1nc(-c2ccccn2)nc2ccccc12 | inactive | –
81 | CCCCCCCCCCOC(=O)Cn1c(COc2cccc(OC)c2)[n+](C)c2ccccc21 | inactive | –
82 | COc1cccc(C(=O)Nc2ccc3nc4n(c(=O)c3c2)CCCCC4)c1 | inactive | –
83 | CC(=O)OC[C@@H]1CN(Cc2ccccc2)C[C@H](n2cnc3c(NCc4ccco4)ncnc32)O1 | inactive | –
84 | Nc1ncnc2c1ncn2[C@@H]1O[C@H](CNC(=O)[C@H](N)Cc2cccnc2)[C@@H](O)[C@H]1O | inactive | –
85 | O=C(O)c1ccc(NC(=O)c2ccc(COc3ccc(Cl)cc3)o2)cc1 | inactive | –
86 | C=CCSC1=C(C#N)C(c2cc(Br)c(O)c(OC)c2)CC(=O)N1 (configuration not stated) | inactive | –
87 | CCN(CC)C(=O)C1=C(C)N(Cc2ccc(OC)cc2)C(=O)C(CC(=O)NCCCCc2ccccc2)C1 (configuration not stated) | inactive | –
88 | COc1cccc(-c2cc(NC(C)=O)c3ncc(-c4cccc(C(C)=O)c4)n3c2)c1 | inactive | –
89 | CSc1ccc(CN2CCC2(C)C(=O)NCc2ccccc2Br)cc1 (configuration not stated) | inactive | –
90 | O=c1[nH]c(CCl)nc2cc(-c3ccc(Cl)cc3)sc12 | 16.4 µM (active) | –
91 | CCOc1cc(C=NNC(=O)CCCC(=O)NN=Cc2ccc(O)c(OCC)c2)ccc1O | inactive | –
92 | O=C1CCC(=O)N1CCC(=O)N(C(=O)NC1CCCCC1)C1CCCCC1 | inactive | –
93 | O=C(O)C1=C(C(=O)O)C2CCC1C2 | inactive | –
94 | CCOc1ccc(C2C(C(=O)NC)=C(C)Nc3nc4ccccc4n32)cc1OC (configuration not stated) | inactive | –
95 | CCOC(=O)N1CCN(S(=O)(=O)c2ccc(Br)cc2)CC1 | inactive | –
96 | Cc1ccc(-c2nc3c(Cl)cc(C(F)(F)F)cn3c2Cc2cccc(Cl)c2)cc1 | inactive | –
97 | CC(=O)c1ccc(Nc2nc(C(N)c3ccccc3)cs2)cc1 (configuration not stated) | inactive | –
98 | CC(C)(C)c1ccc(S(=O)(=O)NC(=O)C2(C)CCN2C(=O)CC2CC2)cc1 (configuration not stated) | inactive | –
99 | COc1cc(C=NC2CCCCC2)ccc1O | inactive | –
100 | CCOC(=O)CSC1=C(C#N)C(c2sccc2C)CC(=O)N1 (configuration not stated) | 2.51 µM (active) | –
101 | COCCSc1nnc(NC(=O)CCS(=O)(=O)Cc2ccccc2)s1 | inactive | –
102 | CC(C)(C)OC(=O)N1CCN(C(=O)c2[nH]c(C(F)(F)F)nc2-c2ccccc2)CC1 | inactive | –
